Results on eight molecules are retold here after PubChem BioAssay (NCI).

Each structure is given as a SMILES string. This is part of a sample that, as a whole, favours compounds with a hit. Of some 79,000 tested, about 15% had one in any assay. Values without a mark were called inactive. Calls of active or inactive are those of the source. No stated cut-off is given here; in the data, active means growth inhibition above about 70%; inactive means the rest.

The nature of this experiment: NCI Yeast Anticancer Drug Screen. Data for the rad14 strain (AID 159).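 Further: 0% = growth of vehicle-treated control cultures.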 Particulars: S. cerevisiae rad14 strain growth inhibition, active compounds read high. The protocol: Growth inhibition of yeast strains with defined genetic alterations is measured as a screen for potential anti-cancer activity. Selected strains with alterations in DNA damage repair or cell cycle control were exposed to compounds and growth inhibition was measured relative to vehicle treated controls. The strain used in this assay is rad14

Consider `COC(=O)C1c2cc3c(c(O)c2C(O)CC1(C)O)C(=O)c1c(O)cc2c(c1C3=O)OC1OC2(C)C(O)C(N(C)C)C1O` (stereo not given), for which the growth inhibition is 0% (at 1.2 µM); 16% (at 3.7 µM); 79% (active) (at 11.0 µM); 97% (active) (at 33.0 µM); 92% (active) (at 100.0 µM).

As to `NNc1ccccc1Cl`, the growth inhibition (at 1.2 µM) is 23%; the growth inhibition (at 3.7 µM) is 29%; the growth inhibition (at 11.0 µM) was 76% (active); the growth inhibition (at 33.0 µM) was 96% (active); the growth inhibition (at 100.0 µM) was 96% (active).

As for `O=S(=O)(O)c1ccc(Cl)cc1.[Cd]`, the growth inhibition is -2% (at 1.2 µM); 18% (at 3.7 µM); 48% (at 11.0 µM); 71% (active) (at 33.0 µM); 86% (active) (at 100.0 µM).

For `CCCCCCCCCCCCCCCCP(=O)(O)OCC(N)C(=O)O` (stereo not given), the growth inhibition was -67% (at 1.2 µM); -61% (at 3.7 µM); -55% (at 11.0 µM); -47% (at 33.0 µM); 93% (active) (at 100.0 µM).

For `Nc1nnc(N)n1-n1c(N)nnc1N`, the growth inhibition is, setting by setting: (at 1.2 µM) -3%; (at 3.7 µM) -3%; (at 11.0 µM) -4%; (at 33.0 µM) -6%; (at 100.0 µM) 0%.

Take `CCc1cccc(C(C)C)c1NC1=C([n+]2ccc(C)cc2)C(=O)c2ccccc2C1=O`: the growth inhibition was -1% (at 1.2 µM); 4% (at 3.7 µM); 4% (at 11.0 µM); 5% (at 33.0 µM); 21% (at 100.0 µM).

As for `O=[N+]([O-])c1oc2ccc3ccccc3c2c1CCO`, the growth inhibition was 94% (active) (at 1.2 µM); 97% (active) (at 3.7 µM); 98% (active) (at 11.0 µM); 99% (active) (at 33.0 µM); 99% (active) (at 100.0 µM).

As to `CCCN(CCC)c1c([N+](=O)[O-])cc(S(N)(=O)=O)cc1[N+](=O)[O-]`, the growth inhibition is -11% (at 1.2 µM); -18% (at 3.7 µM); -24% (at 11.0 µM); 29% (at 33.0 µM); -2% (at 100.0 µM).
